Inhibition data for 54 compounds are collected here from PubChem BioAssay AID1259417 (TB Discovery Research, Infectious Disease Research Institute, 2018).

SMILES strings stand for the structures. The whole screen tested about 1,100 compounds, of which about 760 (69%) were called active. The rule behind the calls is not given here. So high a share suggests a set chosen from earlier hits. Some of the results follow.

This test in a line: M. tuberculosis growth inhibition, HTS (AID 1259417).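 Note: bacteria grown with compound for 5 days at 37 °C.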 As to conditions: stronger effect = higher value, concentration not given here.
The mark [1] stands for this setting: M. tuberculosis DsRed fluorescence growth inhibition.
Setting [2] is: M. tuberculosis growth inhibition.

A word on the inhibition: it is the drop in the measured response relative to a control, in per cent. With `CCOc1cc(CNCCO)cc(Br)c1OCc1ccc(Cl)cc1Cl`, the inhibition reads like this: under setting [1], 37.7% (active); under setting [2], 41.3%.

Regarding `COc1ccc(NC(=O)c2ccc(C#CC(C)(C)O)s2)cc1`, the inhibition under setting [1] is 58.8% (active) and the inhibition under setting [2] is 31.9%.

With `COc1c(N2C[C@@H]3CCCN[C@@H]3C2)c(F)cc2c(=O)c(C(=O)O)cn(C3CC3)c12`, the inhibition reads like this: under setting [1], 101% (active); under setting [2], 100%.

As to `CC1CCC(C(C)C)C(OC(=O)Cn2c(-c3ccc(F)cc3)[n+](C)c3ccccc32)C1` (stereo not drawn), the inhibition by setting is: under setting [1], 94.3% (active); under setting [2], 97.5%.

On to `COCCn1nnnc1C(c1cc2cc(OC)ccc2[nH]c1=O)N1CCC(Cc2ccccc2)CC1` (stereo not drawn), for which the inhibition is 6.25% (inactive) under setting [1] and -12.1% under setting [2].

With `CC(Oc1ccc(C(=O)NC2CCCCC2)cc1)C(=O)OCc1ccccc1Cl` (stereo not drawn), the inhibition reads like this: under setting [1], 51% (active); under setting [2], 69.4%.

On to `COc1ccc(C2CC(c3c(-c4ccccc4)c4cc(Br)ccc4[nH]c3=O)=NN2C(=O)c2ccccc2)cc1` (stereo not drawn), for which the inhibition was 9.47% (inactive) under setting [1] and 8.15% under setting [2].

In the case of `C=CCc1cc(C)ccc1OCCCn1ccnc1`, the inhibition was 92.4% (active) under setting [1] and 97.1% under setting [2].

Consider `COc1ccccc1-c1cnn2c(Nc3cccc(Cl)c3)cc(C)nc12`, for which the inhibition is, setting by setting: under setting [1], 32.5% (active); under setting [2], 72.2%.

With `Cc1cc(C(=O)Oc2ccc(Cc3ccccc3)cc2)ccc1[N+](=O)[O-]`, the inhibition is 41.1% (active) under setting [1] and 39.3% under setting [2].

For `CC(C)c1ccc(-c2csc(NC(=O)c3ccc4c(c3)OCCO4)n2)cc1`, the inhibition by setting is: under setting [1], -4.25% (inactive); under setting [2], -26.1%.

As for `COc1ccc(C(=O)Nc2nnc(C3=COCCO3)o2)cc1`, the inhibition runs as follows: under setting [1], -1.74% (inactive); under setting [2], -16.2%.

In the case of `COC(=O)c1ccc(CSc2nnc(-c3ccncc3)o2)o1`, the inhibition reads like this: under setting [1], 14.3% (active); under setting [2], 39.6%.

As to `OC(COCCC12CC3CC(CC(C3)C1)C2)CN1CCc2ccccc2C1` (stereo not drawn), the inhibition reads like this: under setting [1], 1.19% (inactive); under setting [2], 10.3%.

On to `COc1cccc(N2CCN(Cc3nc(N)nc(Nc4ccc(C)c(Cl)c4)n3)CC2)c1`, for which the inhibition reads like this: under setting [1], 9.68% (inactive); under setting [2], 23.6%.

As to `CCC1CCCCN1C(=O)COC(=O)c1cc2ccccc2cc1O` (stereo not drawn), the inhibition is 37.8% (active) under setting [1] and 89% under setting [2].

`CCOC(=O)COc1ccc(-c2ccc(C)cc2)cc1`: the inhibition is 24.3% (active) under setting [1] and 81.2% under setting [2].

Regarding `COc1ccc(SN=C2C(C)=CC(=O)C=C2C)cc1`, the inhibition by setting is: under setting [1], 5.38% (inactive); under setting [2], 20%.

`CCC(=O)Nc1nnc(-c2ccc(C)cc2C)o1`: the inhibition by setting is: under setting [1], 0.727% (inactive); under setting [2], 13.4%.

With `CCn1c(CNc2ccc(F)cc2)nnc1SCC(=O)OC1CCCCC1`, the inhibition under setting [1] is 0.628% (inactive) and the inhibition under setting [2] amounted to -6.89%.

Regarding `Cc1ccc(C)c(-c2nnc(NC(=O)C(C)(C)C)o2)c1`, the inhibition is, setting by setting: under setting [1], 84.1% (active); under setting [2], 83.8%.

Regarding `CCn1ccnc1CN(C)Cc1cn(-c2cc(C)ccc2C)nc1-c1ccccc1`, the inhibition is, setting by setting: under setting [1], 16.9% (inactive); under setting [2], 8.97%.

In the case of `Cc1cc(C)c2sc(N3CCCC3)nc2c1`, the inhibition by setting is: under setting [1], 100% (active); under setting [2], 99.8%.

For the compound `CCc1cc(I)ccc1NC(=O)c1ccc([N+](=O)[O-])o1`, the inhibition is, setting by setting: under setting [1], 98% (active); under setting [2], 98.3%.

On to `CCOc1ccc2c3c(c(=O)oc2c1OCC)CCCC3`, for which the inhibition under setting [1] is 31.8% (active) and the inhibition under setting [2] was 41.4%.

As to `COC(=O)C(C)Oc1ccc(-c2nccc(-c3cccs3)n2)cc1` (stereo not drawn), the inhibition is, setting by setting: under setting [1], 43.6% (active); under setting [2], 69.4%.

On to `COc1ccc(C2(C(=O)Nc3ccc(Br)cc3)CCCC2)cc1`, for which the inhibition reads like this: under setting [1], 63.2% (active); under setting [2], 81.4%.

With `Clc1ccc(OCCCCn2ccnc2)c(Br)c1`, the inhibition under setting [1] was 98.8% (active) and the inhibition under setting [2] came to 99.3%.

Turning to `COc1ccc(Cc2nnc(SCC(=O)Nc3ccc(C(C)C)cc3)o2)cc1`, the inhibition is 6.85% (inactive) under setting [1] and 9.66% under setting [2].

`CCOC(=O)COc1ccc2c(=O)c(-c3ccc(OC)cc3)c(C)oc2c1`: the inhibition under setting [1] was 83.6% (active) and the inhibition under setting [2] worked out at 94%.

For `CCC(Sc1nc2ccccc2o1)C(=O)Nc1nnc(C)s1` (stereo not drawn), the inhibition runs as follows: under setting [1], 92.7% (active); under setting [2], 96.2%.

For `CCOC(=O)c1ccc2nc(C)cc(Nc3ccc(N4CCCCC4)cc3)c2c1`, the inhibition was 100% (active) under setting [1] and 100% under setting [2].

Take `CC(=N/N=C1\NC(=O)C(Cc2ccc(Cl)cc2)S1)c1ccc(F)cc1` (stereo not drawn): the inhibition under setting [1] was 5% (inactive) and the inhibition under setting [2] was -11.9%.

Consider `Nc1c(C(=O)Nc2ccc(Br)cc2)sc2nc3c(c(-c4cccs4)c12)CCCC3`, for which the inhibition is 5.67% (inactive) under setting [1] and -16.7% under setting [2].

`Cc1ccc2sc(NNC(=O)c3cc4ccccc4oc3=O)nc2c1C`: the inhibition was 3.35% (active) under setting [1] and 33.4% under setting [2].

Turning to `O=C(Nc1ccc(S(=O)(=O)N2CCC(c3nc4ccccc4[nH]3)CC2)cc1)c1cccc(Cl)c1`, the inhibition by setting is: under setting [1], 0.997% (inactive); under setting [2], -16%.

`CCOC(=O)C(C#N)=Cc1ccc(-c2ccc(F)cc2)o1`: the inhibition runs as follows: under setting [1], 2.37% (active); under setting [2], 87.5%.

Regarding `COc1ccc(-c2c(C)[nH]n3c(=O)c(Cc4ccccc4)c(C)nc23)cc1`, the inhibition is 96.2% (active) under setting [1] and 81.3% under setting [2].

For the compound `C=CCNc1nnc(Sc2ncccc2[N+](=O)[O-])s1`, the inhibition under setting [1] was 97.9% (active) and the inhibition under setting [2] worked out at 98.2%.

On to `O=c1c2ccccc2[nH]c(=S)n1CCCN1CCN(c2cccc(Cl)c2)CC1`, for which the inhibition was 14.1% (inactive) under setting [1] and -11.2% under setting [2].

Take `Cc1ccc(-c2nc(NC(=O)CO)cs2)cc1`: the inhibition was 99.1% (active) under setting [1] and 100% under setting [2].

In the case of `CCCOc1ccc(Nc2cc(C)nc3ccc(Cl)cc23)cc1`, the inhibition was 101% (active) under setting [1] and 101% under setting [2].

For `Cc1ccc(Nc2nc(NCc3ccco3)c3ccccc3n2)cc1`, the inhibition was 69% (active) under setting [1] and 45.4% under setting [2].

Regarding `NC(=O)c1c(NC(=O)c2ccc(COc3ccccc3Cl)cc2)sc2c1CCCC2`, the inhibition is, setting by setting: under setting [1], -7.68% (inactive); under setting [2], -40%.

Regarding `Cc1ccc(NC(=S)c2ccccn2)cc1`, the inhibition is, setting by setting: under setting [1], 101% (active); under setting [2], 101%.

As for `Cc1cc(C)cc(NC(=O)COc2cccc(C=O)c2)c1`, the inhibition by setting is: under setting [1], 4.11% (inactive); under setting [2], 13.2%.

On to `COC(=O)C(Oc1ccc2c(c1)oc(=O)c1cc(OC)ccc12)c1ccccc1` (stereo not drawn), for which the inhibition is 27.2% (active) under setting [1] and 79.5% under setting [2].

Turning to `CC1CCN(c2ccc(NC(=O)c3ccc([N+](=O)[O-])o3)cc2)CC1`, the inhibition runs as follows: under setting [1], 98.8% (active); under setting [2], 98.7%.

For the compound `O=C(CSc1nc2cc(Cl)ccc2o1)NCCc1ccccc1`, the inhibition under setting [1] was 85.8% (active) and the inhibition under setting [2] was 53%.

With `Cc1ccc(C(C)C)cc1OCCCCn1ccnc1`, the inhibition by setting is: under setting [1], 100% (active); under setting [2], 99.6%.

Consider `Cc1cccc2sc(NNC(=O)c3cc4ccccc4oc3=O)nc12`, for which the inhibition was 47.1% (active) under setting [1] and 89% under setting [2].

Turning to `CC1CCc2nc3sc4c(c3c(N)c2C1)CCCC4` (stereo not drawn), the inhibition under setting [1] is 99.8% (active) and the inhibition under setting [2] was determined as 99.6%.

In the case of `CCOC(=O)c1ccc(NC(=O)c2ccc(C)s2)cc1`, the inhibition under setting [1] was 91.5% (active) and the inhibition under setting [2] was 65.1%.

For `O=C(Nc1nnc(-c2ccc3c(c2)CCCC3)o1)c1ccc(Cl)cc1Cl`, the inhibition runs as follows: under setting [1], -1.63% (inactive); under setting [2], -9.7%.
